Experimental findings from PubChem BioAssay (Tox21) are described below.

SMILES strings stand for the structures. Calls of active or inactive are those of the source. Calls follow the shape of the dose curve; as a rule, active = well fitted curve in the direction sought with a large enough effect in the repeat runs; inconclusive = weak or mixed curves; inactive = flat fitted curve, though single readings scatter.
% is scaled to controls: 0 for no effect and ±100 for the full control effect.

A short description of one test: qHTS assay to test for compound auto fluorescence at 535 nm (green) in HepG2 cells (AID 720675). Particulars: green autofluorescence 485/535 nm, 1 h; series mostly up to 91.3 µM; fluorescence, % of fluorescein control: at the top concentration. On the technique in general: qHTS replaces the single test concentration by a dilution series.
Turning to `CC(C)(C)c1cc(O)ccc1O`, the call was inactive. In the case of `N#CN=C1SCCN1Cc1ccc(Cl)nc1`, the “fluorescence, % of fluorescein control” value is 0.0481% (inactive). The same measure, in the same setting: for `CCNP(=S)(OC)O/C(C)=C/C(=O)OC(C)C` (stereo not given) the value was 0.0447% (inactive).

Consider `O=C1C2CC=CCC2C(=O)N1SC(Cl)(Cl)Cl` (stereo not given), for which the outcome was inactive.

With `Clc1ccc(C(Cl)(Cl)Cl)cn1`, the “fluorescence, % of fluorescein control” value is -0.0909% (inactive).

`O=c1[nH]oc2c1CCNC2`: the “fluorescence, % of fluorescein control” value was -0.0013% [at 46 µM] (inactive). On the same count and under the same terms, for `Clc1cc2c(cc1Cl)Oc1cc(Cl)c(Cl)cc1O2` the value was -0.0272% [at 0.37 µM] (inactive); for `C#CCOC(=O)/C=C(C)/C=C/CC(C)CCCC(C)C` (stereo not given), -0.0166% (inactive). As for `CN1COCN(Cc2cnc(Cl)s2)/C1=N\[N+](=O)[O-]`, the “fluorescence, % of fluorescein control” value was 0.0279% (inactive).

Take `ClC1=C(Cl)C2(Cl)C(CBr)CC1(Cl)C2(Cl)Cl` (stereo not given): the call was inactive. On to `C=CC=O`, for which the “fluorescence, % of fluorescein control” value was 0.0393% [at 95.7 µM] (inactive).

`c1cncc([C@@H]2CCCCN2)c1`: the “fluorescence, % of fluorescein control” value is 0.0274% (inactive). Regarding `COC(=O)c1ccccc1CS(=O)(=O)NC(=O)Nc1nc(OC)cc(OC)n1`, the “fluorescence, % of fluorescein control” value was -0.0895% (inactive). Still for that read-out and setting: for `COC1=CC(=O)O[C@@H](/C=C/c2ccccc2)C1` the value was -0.036% [at 95.7 µM] (inactive); for `CC(C)c1ccc(O)cc1`, 0.248% (inactive); for `CCCCS(=O)(=O)Cl`, -0.0558% (inactive).

Turning to `CCC(C(N)=O)N1CCCC1=O` (stereo not given), the “fluorescence, % of fluorescein control” value is 0.0538% [at 46 µM] (inactive). On the same count and under the same terms, as for `CC(C)C(C)(N)C#N` (stereo not given), the figure is -0.118% (inactive). Consider `N#CN`, for which the compound was classed as inactive.

Consider `COc1cc(CCN)cc(OC)c1OC`, for which the “fluorescence, % of fluorescein control” value was -0.0132% [at 95.7 µM] (inactive).

The next test is described as follows: qHTS assay to test for compound auto fluorescence at 460 nm (blue) in HEK293 cells (AID 720678). The following applies: blue autofluorescence 405/460 nm; series mostly up to 91.3 µM; fluorescence, % of triamterene: at the top concentration. The gist of the method: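 Triamterene serves as the blue fluorophore standard. Compound signal at 405/460 nm is read in HEK293 wells (2,000 cells, 10% dialyzed FBS) after overnight treatment at 37C.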
With `CCOP(=S)(OCC)SCCl`, the “fluorescence, % of triamterene” value was 0.0303% (inactive). On the same count and under the same terms, for `CCN[C@@H](C)Cc1cccc(C(F)(F)F)c1` the value was -0.048% (inactive). The same measure, in the same setting: for `CN(C)CCc1c[nH]c2cccc(OP(=O)(O)O)c12` the value was -0.139% (inactive). Consider `CCN(CC)C1CCCCC1`, for which the “fluorescence, % of triamterene” value was 0.0763% (inactive). As for `C[C@H](N)C(=O)c1ccccc1`, the compound was called inactive. `C=C(Cl)CCl`: the “fluorescence, % of triamterene” value was -0.349% (inactive).

Turning to `N[C@@H](Cc1ccc(Oc2cc(I)c(O)c(I)c2)c(I)c1)C(=O)O`, the “fluorescence, % of triamterene” value is 0.111% [at 46 µM] (inactive). On the same count and under the same terms, for `Cc1ccc(-c2nc3ccc(C)cn3c2CC(=O)N(C)C)cc1` the value was 1.91% [at 46 µM] (inactive).

In the case of `O=[N+]([O-])CCO`, the “fluorescence, % of triamterene” value is -0.273% [at 95.7 µM] (inactive). On to `O=C(Cl)C(Cl)(Cl)Cl`, for which the “fluorescence, % of triamterene” value is -0.0271% (inactive). The same measure, in the same setting: as for `CCOC(=O)Nc1cccc(OC(=O)Nc2ccccc2)c1`, the figure is 0.0271% (inactive); as for `CCOc1cc(OP(=S)(OC)OC)nc(CC)n1`, -0.153% (inactive). On to `S=C=S`, for which the compound was called inactive. Take `O=P(O)(O)c1ccccc1`: the “fluorescence, % of triamterene” value was -0.0002% (inactive).

Regarding `N#CC(Br)(Br)C(N)=O`, the “fluorescence, % of triamterene” value was -0.388% (inactive). Still for that read-out and setting: as for `COC(=O)c1ccc(CBr)cc1`, the figure is 0.0777% [at 95.7 µM] (inactive). The same measure, in the same setting: for `COP(=O)(OC)O/C(C)=C/C(=O)N(C)C` the value was -0.0013% (inactive); for `CC(C)N(Cc1ccccc1)C(=O)C(C)(C)C`, 0.122% (inactive). On to `CCCC(C)(COC(N)=O)COC(N)=O`, for which the call was inactive. Consider `CCOP(=O)(CN(CCO)CCO)OCC`, for which the “fluorescence, % of triamterene” value was -0.04% (inactive). Consider `CC(C)(C)c1cc(O)ccc1O`, for which the call was inactive. Regarding `N#CN=C1SCCN1Cc1ccc(Cl)nc1`, the “fluorescence, % of triamterene” value is -0.193% (inactive). On to `CCNP(=S)(OC)O/C(C)=C/C(=O)OC(C)C` (stereo not given), for which the “fluorescence, % of triamterene” value was 0.153% (inactive).

`O=C1C2CC=CCC2C(=O)N1SC(Cl)(Cl)Cl` (stereo not given): the result was inactive. With `Clc1ccc(C(Cl)(Cl)Cl)cn1`, the “fluorescence, % of triamterene” value was -0.0535% (inactive). The same measure, in the same setting: for `O=c1[nH]oc2c1CCNC2` the value was 0.043% [at 46 µM] (inactive); for `Clc1cc2c(cc1Cl)Oc1cc(Cl)c(Cl)cc1O2`, -0.0407% [at 0.37 µM] (inactive). The same measure, in the same setting: for `C#CCOC(=O)/C=C(C)/C=C/CC(C)CCCC(C)C` (stereo not given) the value was -0.0451% (inactive). The same measure, in the same setting: for `CN1COCN(Cc2cnc(Cl)s2)/C1=N\[N+](=O)[O-]` the value was 0.0022% (inactive). Regarding `ClC1=C(Cl)C2(Cl)C(CBr)CC1(Cl)C2(Cl)Cl` (stereo not given), the call was inactive.

Take `C=CC=O`: the “fluorescence, % of triamterene” value was -0.0304% [at 95.7 µM] (inactive).

Consider `c1cncc([C@@H]2CCCCN2)c1`, for which the “fluorescence, % of triamterene” value is 0.045% (inactive). Consider `COC(=O)c1ccccc1CS(=O)(=O)NC(=O)Nc1nc(OC)cc(OC)n1`, for which the “fluorescence, % of triamterene” value was -0.317% (inactive).

In the case of `COC1=CC(=O)O[C@@H](/C=C/c2ccccc2)C1`, the “fluorescence, % of triamterene” value was -0.0067% [at 95.7 µM] (inactive). Still for that read-out and setting: for `CC(C)c1ccc(O)cc1` the value was -0.0012% (inactive).

As to `CCCCS(=O)(=O)Cl`, the “fluorescence, % of triamterene” value is 0.0649% (inactive). `CCC(C(N)=O)N1CCCC1=O` (stereo not given): the “fluorescence, % of triamterene” value was -0.0448% [at 46 µM] (inactive). The same measure, in the same setting: as for `CC(C)C(C)(N)C#N` (stereo not given), the figure is 0.0124% (inactive). Take `N#CN`: the compound was called inactive. As for `COc1cc(CCN)cc(OC)c1OC`, the “fluorescence, % of triamterene” value was -0.0541% [at 95.7 µM] (inactive).
